Results: ChEMBL document CHEMBL3988442, “University of Dundee, Small-Polar-MMV Screening Library” (2021)

These compounds were tested against AMP-activated protein kinase, AMPK (Homo sapiens) (UniProt P54646+O43741+P54619+Q9UGJ0+Q9Y478+Q13131+Q9UGI9) (assay: AMP-dependent Kinase enzyme assay. An in vitro enzyme assay that detects ADP turnover that is directly proportional to AMPK activity. This uses naive AMPK that is activated during the assay with MK-8722). Conditions: 30 µM.
Assay type: functional
Design: scale not given: direction of the effect not stated beside the values
Work on Cc1ncc(C(=O)N2CCCC2c2c(C)nn(C)c2C)s1 (stereo not given) yielded a Percent Effect of 1.37%.
With COc1ncc(NCc2cc(C#N)cs2)cc1C(N)=O the Percent Effect was 6.61%.
CC(C)CCc1noc(C[S+]([O-])CC(=O)NCc2ccccc2)n1 (stereo not given) gave a Percent Effect of -1.86%.
Work on Cn1cnnc1C1CCN(c2nc3ccccc3o2)CC1 yielded a Percent Effect of 1.68%.
For CCc1ccc(C(=O)N2CCCCC2CNS(C)(=O)=O)o1 (stereo not given), the Percent Effect was -5.12%.
CC(C)c1nnc2n1CCN(Cc1cc(Cl)c3c(c1)OCO3)C2 gave a Percent Effect of 8.76%.
In the case of N#Cc1ccc(Cl)cc1NCC1CC1, the Percent Effect is reported as 5.1%.
For Cc1ccccc1N1CCN(C(=O)CCc2nncn2C)C(C)C1 (stereo not given), the Percent Effect was 6.58%.
For Cc1cc(CNC(=O)NCCCC(=O)N2CCc3ccccc32)no1, the Percent Effect was -2.98%.
For CC(C)[C@@H]1CN(c2ccc(F)cn2)C[C@H]1NS(C)(=O)=O, the Percent Effect was -3.59%.
COc1ccc(Br)cc1S(=O)(=O)N(C)Cc1ccc(N(C)C)cc1 gave a Percent Effect of -1.52%.
Work on Cc1ccccc1[C@@H]1CN(Cc2ccc(C(F)(F)F)nc2)C[C@H]1C(=O)O yielded a Percent Effect of -5.65%.
Compound CC(=O)N1CCCC1CCc1ccnc(-c2cncnc2)c1 (stereo not given) has a Percent Effect of 22.4%.
Work on CN(Cc1cccc(OC(F)(F)F)c1)Cc1cnn(C)c1 yielded a Percent Effect of -4.15%.
Compound Cc1nc(-c2ccnn2C)cc(C2CCCN(S(C)(=O)=O)C2)n1 (stereo not given) has a Percent Effect of 13.9%.
CCCC(=O)NC1CCCN(c2cncc(Br)c2)C1 (stereo not given) showed a Percent Effect of 22.4%.
For CN(C)CCN(Cc1ccc(C#N)cc1)C(=O)c1ccn(C)c(=O)c1, the Percent Effect was 15.4%.
CN(C)S(=O)(=O)N1CCCC(c2nccnc2-c2cccc(Cl)c2)C1 (stereo not given) gave a Percent Effect of 16%.
With Cc1noc(C(C)N2CCN(Cc3noc(C4CC4)n3)CC2)n1 (stereo not given) the Percent Effect was 3.22%.
CCc1cnc(N2CCCC(CCC(N)=O)C2)nc1 (stereo not given) showed a Percent Effect of -6.19%.
